# In all, about 200,000 compounds went through this assay and about 670 (0.34%) were called active. This is one part of a sample in which actives are shown more often than they occur. Cut-off read from the data, not from the text of the source: active = activation above about 22%; inactive = the rest.
# Target: Peroxisome proliferator-activated receptor gamma (Homo sapiens) (UniProt P37231)
# Test: compounds enhancing SRC-2 coactivator binding to PPARgamma – biochemical, HTS, primary screen (AID 1032);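 note: 0% = vehicle and 100% = reference agonist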
# Conditions: PPARgamma LBD-SRC-2 recruitment, at 8 µM, stronger effect = higher value
# Sequence of Peroxisome proliferator-activated receptor gamma (Homo sapiens) (P37231 whole entry, looked up): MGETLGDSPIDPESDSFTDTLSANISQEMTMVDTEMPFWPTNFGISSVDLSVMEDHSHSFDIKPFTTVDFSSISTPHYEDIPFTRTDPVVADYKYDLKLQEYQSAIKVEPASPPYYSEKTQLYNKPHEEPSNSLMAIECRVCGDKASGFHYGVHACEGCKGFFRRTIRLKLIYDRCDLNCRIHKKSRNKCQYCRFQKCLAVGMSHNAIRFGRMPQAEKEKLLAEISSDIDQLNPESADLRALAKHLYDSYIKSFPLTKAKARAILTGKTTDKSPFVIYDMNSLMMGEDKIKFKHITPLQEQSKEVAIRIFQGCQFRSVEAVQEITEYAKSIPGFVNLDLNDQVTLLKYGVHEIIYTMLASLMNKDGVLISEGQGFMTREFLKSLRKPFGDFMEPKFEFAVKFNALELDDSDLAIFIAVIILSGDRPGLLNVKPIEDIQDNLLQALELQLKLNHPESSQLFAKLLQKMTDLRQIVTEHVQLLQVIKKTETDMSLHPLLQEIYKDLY
row,Compound,activation
1,Cc1ccsc1C(=O)C1CCCN(Cc2ccc(O)cc2)C1 (stereo not given),4.16% (inactive)
2,O=C(Cc1ccccc1[N+](=O)[O-])N1CCN(Cc2ccc3c(c2)OCO3)CC1,0.02% (inactive)
3,CSC1=NP(=S)(SC)N(C)c2nc3n(c21)CCC3 (stereo not given),76.2% (active)
4,O=C1NC(=O)N(c2ccccc2)C(=O)/C1=C/c1ccc([N+](=O)[O-])s1,0.92% (inactive)
5,COc1cc(-n2c(=S)[nH]c3ccc(C)cc3c2=O)c(Cl)cc1Cl,24.8% (active)
6,CCN1CCN(c2ccc([N+](=O)[O-])cc2C#N)CC1,6.97% (inactive)
7,Cc1cccc2c(CCN)c[nH]c12,0.78% (inactive)
8,CC(C)CN1CCN(Cc2ccccc2C(F)(F)F)CC1CCO (stereo not given),-9.41% (inactive)
9,CN(C)/C=C(\C=[N+](C)C)c1[nH]ncc1[N+](=O)[O-],3.67% (inactive)
10,COc1ccc(CN2C(=O)NC(=O)/C(=C\c3ccc(OC)c(OC)c3OC)C2=O)cc1,11% (inactive)
